Measured values reported in the supplement of paper PMC10849652.
Targets with a hit are over-represented here; the source holds about 8,800 in all. About 0.5% of all pairs of compound and target were hits. A number with no mark means an inactive call.

Columns and labels:
Experiment in all cases: log2 fold change, soluble protein after heating vs DMSO (PISA); higher = thermal stabilisation; K562 lysate, 10 uM; active = over 0.2 and 3.5 SD of the protein, either way, in both replicates (recomputed)
lapatinib = compound: CS(=O)(=O)CCNCc1ccc(-c2ccc3ncnc(Nc4ccc(OCc5cccc(F)c5)c(Cl)c4)c3c2)o1 [lapatinib]
Summary of the method: (§1)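 The values are log-two fold changes in thermal stability compared with solvent controls and come from duplicates. They were obtained by TMTpro 16plex LC-MS/MS, with channel sums equalised, on the supernatant after 21,000xg for 90 min. That supernatant came from crude K562 extract at 1 mg/mL protein treated with 10 μM compound for 30 min, heated for 3 min across 48°C-58°C, pooled and brought to 0.5% NP-40 at 4°C.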

pictilisib = compound: CS(=O)(=O)N1CCN(Cc2cc3nc(-c4cccc5[nH]ncc45)nc(N4CCOCC4)c3s2)CC1 [pictilisib]
Summary of the method: as §1

crizotinib = compound: C[C@@H](Oc1cc(-c2cnn(C3CCNCC3)c2)cnc1N)c1c(Cl)ccc(F)c1Cl [crizotinib]
Summary of the method: as §1

[1] = compound: C[C@H](C1=CC=C(C=C1)C(=O)NC2=C3C=CNC3=NC=C2)N
Summary of the method: as §1

duvelisib = compound: C[C@H](Nc1ncnc2nc[nH]c12)c1cc2cccc(Cl)c2c(=O)n1-c1ccccc1 [duvelisib]
Summary of the method: as §1

gandotinib = compound: Cc1cc(Nc2cc(CN3CCOCC3)c3nc(C)c(Cc4ccc(Cl)cc4F)n3n2)n[nH]1 [gandotinib]
Summary of the method: as §1

tozasertib = compound: Cc1cc(Nc2cc(N3CCN(C)CC3)nc(Sc3ccc(NC(=O)C4CC4)cc3)n2)n[nH]1 [tozasertib]
Summary of the method: as §1

doramapimod = compound: Cc1ccc(-n2nc(C(C)(C)C)cc2NC(=O)Nc2ccc(OCCN3CCOCC3)c3ccccc23)cc1 [doramapimod]
Summary of the method: as §1

bafetinib = compound: Cc1ccc(NC(=O)c2ccc(CN3CC[C@H](N(C)C)C3)c(C(F)(F)F)c2)cc1Nc1nccc(-c2cncnc2)n1 [bafetinib]
Summary of the method: as §1

[2] = compound: Cc1cccc(CC(=O)N2CCc3c2ccc(-c2cn(C)c4ncnc(N)c24)c3F)n1
Summary of the method: as §1

Chain of UniProt Q99766 (Q99766 whole entry, looked up): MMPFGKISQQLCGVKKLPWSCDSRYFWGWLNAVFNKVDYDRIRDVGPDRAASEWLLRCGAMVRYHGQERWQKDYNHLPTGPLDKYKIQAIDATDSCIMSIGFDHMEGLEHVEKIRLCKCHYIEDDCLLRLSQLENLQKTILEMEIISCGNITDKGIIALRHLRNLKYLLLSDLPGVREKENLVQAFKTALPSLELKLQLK
Chain of UniProt P09543 (P09543 whole entry, looked up): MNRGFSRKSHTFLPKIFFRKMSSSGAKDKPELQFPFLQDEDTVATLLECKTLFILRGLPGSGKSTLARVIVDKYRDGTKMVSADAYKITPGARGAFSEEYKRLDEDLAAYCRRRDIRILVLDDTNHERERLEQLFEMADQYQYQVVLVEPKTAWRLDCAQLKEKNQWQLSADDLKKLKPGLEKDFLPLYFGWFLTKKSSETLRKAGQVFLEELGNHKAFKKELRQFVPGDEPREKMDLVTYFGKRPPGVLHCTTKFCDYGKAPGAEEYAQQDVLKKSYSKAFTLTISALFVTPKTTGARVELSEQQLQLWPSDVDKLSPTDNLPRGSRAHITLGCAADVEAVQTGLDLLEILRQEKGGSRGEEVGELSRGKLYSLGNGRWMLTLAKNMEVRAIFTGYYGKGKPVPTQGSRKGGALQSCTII
Chain of UniProt Q8WYQ5 (Q8WYQ5 whole entry, looked up): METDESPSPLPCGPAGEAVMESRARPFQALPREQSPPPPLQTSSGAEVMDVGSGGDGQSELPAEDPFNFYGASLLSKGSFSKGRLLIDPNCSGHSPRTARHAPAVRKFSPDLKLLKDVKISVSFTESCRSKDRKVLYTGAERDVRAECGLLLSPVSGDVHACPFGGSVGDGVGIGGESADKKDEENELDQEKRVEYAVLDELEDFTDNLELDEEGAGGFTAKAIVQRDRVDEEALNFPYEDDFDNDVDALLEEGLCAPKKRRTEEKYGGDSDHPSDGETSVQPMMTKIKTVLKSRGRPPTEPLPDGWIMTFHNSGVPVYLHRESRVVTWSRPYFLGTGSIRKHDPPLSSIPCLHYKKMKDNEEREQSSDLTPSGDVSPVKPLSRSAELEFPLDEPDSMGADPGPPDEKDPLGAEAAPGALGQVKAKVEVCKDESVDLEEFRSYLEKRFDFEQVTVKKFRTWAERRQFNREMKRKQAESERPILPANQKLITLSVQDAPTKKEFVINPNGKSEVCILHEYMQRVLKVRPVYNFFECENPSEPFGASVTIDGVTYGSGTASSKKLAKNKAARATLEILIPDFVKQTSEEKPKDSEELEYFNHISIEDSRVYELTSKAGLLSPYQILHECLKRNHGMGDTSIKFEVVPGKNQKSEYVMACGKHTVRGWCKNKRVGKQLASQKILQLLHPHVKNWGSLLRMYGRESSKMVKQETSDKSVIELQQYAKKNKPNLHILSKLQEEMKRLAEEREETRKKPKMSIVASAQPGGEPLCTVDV
Chain of UniProt Q96N67 (Q96N67 whole entry, looked up): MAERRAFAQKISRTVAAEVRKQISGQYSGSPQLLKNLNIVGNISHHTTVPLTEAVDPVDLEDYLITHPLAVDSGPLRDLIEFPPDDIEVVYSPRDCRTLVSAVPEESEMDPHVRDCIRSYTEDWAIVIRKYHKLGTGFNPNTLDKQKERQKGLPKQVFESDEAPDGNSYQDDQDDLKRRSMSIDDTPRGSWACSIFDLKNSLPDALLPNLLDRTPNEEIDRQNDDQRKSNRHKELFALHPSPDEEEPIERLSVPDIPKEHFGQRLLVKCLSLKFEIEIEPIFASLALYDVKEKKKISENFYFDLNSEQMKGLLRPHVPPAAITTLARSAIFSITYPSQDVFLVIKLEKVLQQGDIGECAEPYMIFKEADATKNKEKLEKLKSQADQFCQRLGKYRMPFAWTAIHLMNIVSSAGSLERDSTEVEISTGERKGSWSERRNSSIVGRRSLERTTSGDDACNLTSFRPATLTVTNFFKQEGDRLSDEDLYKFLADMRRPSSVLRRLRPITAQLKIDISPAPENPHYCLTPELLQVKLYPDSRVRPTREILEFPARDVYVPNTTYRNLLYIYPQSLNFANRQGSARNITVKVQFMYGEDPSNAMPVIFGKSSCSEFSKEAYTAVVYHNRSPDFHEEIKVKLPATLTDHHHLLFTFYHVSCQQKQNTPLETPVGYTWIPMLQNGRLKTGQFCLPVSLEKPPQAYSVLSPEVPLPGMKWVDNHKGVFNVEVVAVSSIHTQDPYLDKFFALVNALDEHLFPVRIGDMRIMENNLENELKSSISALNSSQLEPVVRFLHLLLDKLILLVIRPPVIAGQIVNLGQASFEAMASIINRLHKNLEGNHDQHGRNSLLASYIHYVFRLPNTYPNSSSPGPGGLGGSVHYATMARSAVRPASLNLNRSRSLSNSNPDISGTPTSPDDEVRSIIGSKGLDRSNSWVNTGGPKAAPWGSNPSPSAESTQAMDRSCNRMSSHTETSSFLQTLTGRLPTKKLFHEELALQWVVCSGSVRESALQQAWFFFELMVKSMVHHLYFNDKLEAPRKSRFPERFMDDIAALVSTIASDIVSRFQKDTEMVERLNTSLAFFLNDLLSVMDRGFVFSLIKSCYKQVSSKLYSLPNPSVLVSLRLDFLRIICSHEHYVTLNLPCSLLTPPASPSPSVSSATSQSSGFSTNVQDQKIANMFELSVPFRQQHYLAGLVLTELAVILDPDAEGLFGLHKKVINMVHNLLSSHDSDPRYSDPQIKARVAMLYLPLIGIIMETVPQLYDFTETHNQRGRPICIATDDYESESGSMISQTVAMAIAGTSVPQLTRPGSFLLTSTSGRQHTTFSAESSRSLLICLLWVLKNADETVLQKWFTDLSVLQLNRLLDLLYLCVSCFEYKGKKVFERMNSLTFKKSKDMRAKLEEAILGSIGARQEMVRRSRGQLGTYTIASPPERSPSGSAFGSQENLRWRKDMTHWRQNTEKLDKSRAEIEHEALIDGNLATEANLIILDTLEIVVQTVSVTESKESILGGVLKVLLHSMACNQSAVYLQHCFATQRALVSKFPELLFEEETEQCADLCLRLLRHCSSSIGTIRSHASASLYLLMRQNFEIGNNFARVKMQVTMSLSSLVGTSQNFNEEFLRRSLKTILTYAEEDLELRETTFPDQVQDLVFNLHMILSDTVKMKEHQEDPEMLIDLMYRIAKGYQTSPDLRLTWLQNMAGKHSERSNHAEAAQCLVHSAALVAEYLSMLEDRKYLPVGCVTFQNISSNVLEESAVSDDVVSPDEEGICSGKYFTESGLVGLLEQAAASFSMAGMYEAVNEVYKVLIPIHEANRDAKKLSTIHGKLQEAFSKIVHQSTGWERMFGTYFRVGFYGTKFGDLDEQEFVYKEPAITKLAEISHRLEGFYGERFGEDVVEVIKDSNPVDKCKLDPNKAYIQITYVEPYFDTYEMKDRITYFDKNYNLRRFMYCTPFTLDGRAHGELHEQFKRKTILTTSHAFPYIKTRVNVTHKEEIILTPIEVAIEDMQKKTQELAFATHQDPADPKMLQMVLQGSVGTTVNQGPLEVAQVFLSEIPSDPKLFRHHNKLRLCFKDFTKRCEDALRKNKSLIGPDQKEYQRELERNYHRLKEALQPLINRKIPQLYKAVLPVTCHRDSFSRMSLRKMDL
Chain of UniProt Q8NI60 (Q8NI60 whole entry, looked up): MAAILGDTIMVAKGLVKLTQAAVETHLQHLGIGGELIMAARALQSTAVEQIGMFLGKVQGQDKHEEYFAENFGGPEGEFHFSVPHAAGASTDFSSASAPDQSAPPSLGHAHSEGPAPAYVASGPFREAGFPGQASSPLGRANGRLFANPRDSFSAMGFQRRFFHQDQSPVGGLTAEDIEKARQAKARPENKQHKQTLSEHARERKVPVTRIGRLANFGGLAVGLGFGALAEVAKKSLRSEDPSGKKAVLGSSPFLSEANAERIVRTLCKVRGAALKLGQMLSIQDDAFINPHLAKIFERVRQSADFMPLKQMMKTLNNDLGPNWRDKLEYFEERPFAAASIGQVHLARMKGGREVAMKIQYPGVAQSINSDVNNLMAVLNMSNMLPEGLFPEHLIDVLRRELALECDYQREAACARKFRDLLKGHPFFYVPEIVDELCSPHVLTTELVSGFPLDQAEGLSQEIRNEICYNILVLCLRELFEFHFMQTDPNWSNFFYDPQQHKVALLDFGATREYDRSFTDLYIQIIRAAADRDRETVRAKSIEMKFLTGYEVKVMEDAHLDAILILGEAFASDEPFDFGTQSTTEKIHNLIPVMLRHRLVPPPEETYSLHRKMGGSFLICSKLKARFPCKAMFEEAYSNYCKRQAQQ
Chain of UniProt O60762 (O60762 whole entry, looked up): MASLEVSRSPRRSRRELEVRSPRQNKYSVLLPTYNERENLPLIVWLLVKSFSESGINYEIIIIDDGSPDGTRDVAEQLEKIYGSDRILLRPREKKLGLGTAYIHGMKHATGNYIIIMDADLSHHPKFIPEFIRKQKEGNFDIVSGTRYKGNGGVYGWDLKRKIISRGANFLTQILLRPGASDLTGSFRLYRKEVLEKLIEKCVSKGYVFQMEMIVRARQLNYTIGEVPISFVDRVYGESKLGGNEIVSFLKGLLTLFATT
Chain of UniProt Q99704 (Q99704 whole entry, looked up): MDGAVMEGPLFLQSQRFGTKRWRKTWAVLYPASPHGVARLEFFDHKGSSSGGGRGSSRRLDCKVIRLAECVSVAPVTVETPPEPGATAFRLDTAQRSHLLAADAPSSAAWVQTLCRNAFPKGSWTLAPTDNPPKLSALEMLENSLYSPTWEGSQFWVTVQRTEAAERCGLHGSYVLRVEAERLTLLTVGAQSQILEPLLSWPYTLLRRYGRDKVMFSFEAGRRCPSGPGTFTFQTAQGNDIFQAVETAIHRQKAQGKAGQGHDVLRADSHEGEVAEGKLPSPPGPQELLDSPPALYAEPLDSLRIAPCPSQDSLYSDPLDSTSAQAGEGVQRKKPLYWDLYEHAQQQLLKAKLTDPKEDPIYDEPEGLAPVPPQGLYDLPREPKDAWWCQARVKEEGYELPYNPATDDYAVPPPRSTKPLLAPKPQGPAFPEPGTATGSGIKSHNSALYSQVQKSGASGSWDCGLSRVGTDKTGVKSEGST
Chain of UniProt Q5RI15 (Q5RI15 whole entry, looked up): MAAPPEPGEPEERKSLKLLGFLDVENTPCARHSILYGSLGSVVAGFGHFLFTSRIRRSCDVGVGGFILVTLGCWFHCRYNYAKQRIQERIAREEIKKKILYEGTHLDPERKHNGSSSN

| Target | log2 fold change (lapatinib) | log2 fold change (pictilisib) | log2 fold change (crizotinib) | log2 fold change [1] | log2 fold change (duvelisib) | log2 fold change (gandotinib) | log2 fold change (tozasertib) | log2 fold change (doramapimod) | log2 fold change (bafetinib) | log2 fold change [2] |
| --- | --- | --- | --- | --- | --- | --- | --- | --- | --- | --- |
| DNAJC3 (UniProt Q13217) | 0.01 | -0.015 | 0.047 | 0.001 | 0.046 | 0.012 | 0.014 | -0.064 | -0.002 | -0.014 |
| CINP isoform 3 (UniProt Q9BW66) | -0.059 | 0.011 | -0.028 | -0.325 (active) | 0.062 | 0.018 | 0.056 | 0.036 | -0.059 | 0.208 |
| DCTN1 (UniProt Q14203) | -0.005 | -0.021 | -0.005 | 0.027 | 0.001 | -0.029 | -0.002 | -0.013 | -0.023 | -0.005 |
| COQ8A (UniProt Q8NI60) | 0.004 | 0.025 | 0.106 | -0.078 | -0.095 | 0.126 | 0.023 | -0.059 | 0.041 | -0.042 |
| DAZAP1 (UniProt Q96EP5) | 0.017 | -0.043 | 0.073 | 0.035 | 0.015 | 0 | 0.064 | 0.003 | 0.243 | -0.04 |
| CUEDC2 (UniProt Q9H467) | 0.018 | -0.119 | 0.001 | 0.528 (active) | -0.009 | -0.026 | -0.055 | 0.022 | -0.073 | -0.082 |
| DGCR8 (UniProt Q8WYQ5) | -0.023 | -0.048 | 0.039 | -0.056 | -0.014 | -0.032 | -0.012 | 0.04 | -0.009 | 0.044 |
| DNAJC5 (UniProt Q9H3Z4) | -0.021 | 0.075 | 0.007 | -0.377 (active) | -0.041 | 0.161 | -0.054 | 0.023 | -0.144 | 0.334 (active) |
| DES (UniProt P17661) | -0.079 | -0.03 | -0.082 | -0.301 | 0.098 | 0.13 | -0.014 | 0.047 | -0.051 | 0.121 |
| DMAC2L (UniProt Q99766) | -0.021 | -0.036 | 0.012 | -0.048 | -0.037 | 0.047 | 0.087 | 0.002 | 0.009 | 0.1 |
| DOK1 (UniProt Q99704) | 0.01 | -0.026 | 0.007 | -0.056 | -0.002 | 0.042 | 0.008 | 0.044 | -0.006 | -0.001 |
| COX20 isoform 2 (UniProt Q5RI15) | 0.016 | 0.186 | 0.054 | 0.455 (active) | -0.007 | -0.144 | -0.053 | -0.036 | 0.144 | -0.273 |
| CNP (UniProt P09543) | 0.014 | 0.015 | -0.023 | 0.002 | -0.002 | -0.047 | 0.012 | 0.039 | -0.026 | 0.022 |
| DOCK8 (UniProt Q8NF50) | -0.032 | -0.011 | -0.03 | -0.002 | 0.003 | -0.097 | 0.042 | 0.029 | -0.062 | 0.02 |
| CWC22 (UniProt Q9HCG8) | 0.059 | -0.027 | -0.051 | 0.46 (active) | 0.011 | -0.207 | 0.072 | -0.019 | -0.088 | -0.109 |
| DERA (UniProt Q9Y315) | -0.002 | -0.028 | -0.015 | 0.732 (active) | -0.004 | -0.072 | -0.028 | -0.001 | 0.012 | -0.132 |
| CIC (UniProt I3L2J0) | -0.074 | -0.02 | -0.002 | -0.052 | -0.047 | 0.006 | 0.02 | -0.036 | -0.08 | 0.037 |
| CNOT6L (UniProt Q96LI5) | -0.03 | -0.042 | -0.076 | -0.251 | -0.001 | 0.065 | 0.064 | 0.012 | -0.1 | 0.114 |
| DPM1 (UniProt O60762) | -0.003 | 0.009 | 0.009 | 0.028 | -0.018 | -0.097 | -0.014 | -0.046 | -0.061 | 0.061 |
| DLGAP5 (UniProt Q15398) | 0.02 | 0 | -0.016 | -0.029 | -0.005 | 0.049 | -0.014 | 0.001 | -0.008 | 0.04 |
| DOCK7 (UniProt Q96N67) | -0.003 | -0.016 | -0.022 | -0.107 | -0.004 | -0.103 | 0.047 | 0.012 | -0.032 | 0.102 |
| DDA1 (UniProt Q9BW61) | 0.011 | -0.025 | 0.025 | -0.013 | -0.013 | -0.019 | -0.037 | 0.013 | 0.011 | -0.062 |
| CKAP2 (UniProt Q8WWK9) | -0.004 | -0.02 | -0.027 | 0.064 | 0.016 | 0.016 | 0.034 | -0.001 | 0.019 | -0.009 |
| COL6A5 (UniProt A8TX70) | -0.07 | -0.035 | -0.197 | -0.966 (active) | 0.013 | 0.295 | -0.099 | 0.053 | -0.13 | 0.486 (active) |
| DHRS11 (UniProt Q6UWP2) | -0.017 | 0.014 | 0.024 | -0.035 | 0.024 | -0.007 | 0.028 | -0.032 | -0.051 | -0.02 |
| CHORDC1 (UniProt Q9UHD1) | -0.001 | 0.009 | 0.022 | 0.18 | 0.006 | -0.011 | 0.022 | -0.028 | 0.022 | -0.031 |
| CIB1 (UniProt Q99828) | -0.073 | 0.047 | -0.046 | 0.023 | -0.006 | -0.008 | 0.06 | 0.051 | 0.115 | 0.059 |
| CTNNBL1 (UniProt Q8WYA6) | 0 | -0.011 | -0.032 | 0.015 | 0 | -0.058 | 0.033 | 0.058 | -0.103 | 0.043 |
